# Measured values from PubChem BioAssay (Tox21).
# Where “and” joins values, the source holds several entries; their conditions need not be identical. Equal values may be shown once. Results filed as inconclusive are left out. Where a call stands in place of a potency, no number is given. Unmarked numbers belong to inactive results. Calls of active or inactive are those of the source. Calls come from the whole dose curve; as a rule, active = well fitted cell-killing curve with a large enough effect in the repeat runs; inconclusive = weak or mixed curves, or effect the other way; inactive = flat fitted curve, though single readings scatter.
# Key:
# [1] = cAMP Responsive Elements (CRE) small molecule antagonists, cell-based qHTS assay: qHTS cell viability counter screen (AID 2060913); note: nearly all actives have a fitted effect of over 40% in size
# Method in brief: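 Steps: cells plated and held 18 hrs at 37 C/5% CO2; compounds and NKH477 (0.25 uM final) added; 3 hrs incubation; reporter substrate read; CellTiter-Glo added to measure cytotoxicity by luminescence.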
# [2] = cAMP Responsive Elements (CRE) small molecule agonists, cell-based qHTS assay: qHTS cell viability counter screen (AID 2060914);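 note: viability read after 3 h of compound exposure; nearly all actives have a fitted effect of over 50% in size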
# Method in brief: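 HEK 293T CRE-bla; DMEM + 10% dialyzed FBS, 25 mM HEPES; 18 h pre-incubation; compound 3 h, 37 °C/5% CO2; CellTiter-Glo added after reporter read; luminescence after 30 min RT.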
# Potency is the fitted concentration of half-maximal effect.
Compound,Potency [1],Potency [2],"viability change, negative = cytotoxic [1]","activity change, negative = cytotoxicity [2]"
C1CCSC1,inactive,inactive,,
Nc1ccc(F)c([N+](=O)[O-])c1,inactive,inactive,,
O=C(O)c1cc(Cl)cc(Cl)c1,inactive,inactive,,
O=C1NC(=O)c2cc([N+](=O)[O-])ccc21,inactive,inactive,,
O=C(O)[C@@H]1CSCN1,inactive,inactive,,
CC(C)c1cc(C(C)C)cc(C(C)C)c1,inactive,inactive,,
CC(C)CCCCCCc1ccc(O)cc1,55.4 µM (active) and 27.3 µM (active),55.4 µM (active) and 30.6 µM (active),,
CC(C)(c1ccccc1)c1ccc(Nc2ccc(C(C)(C)c3ccccc3)cc2)cc1,inactive,inactive,,
C/C=C/C(=O)C1=C(C)C=CCC1(C)C,inactive,inactive,,
CCN(Cc1ccncc1)C(=O)C(CO)c1ccccc1 (stereo not drawn),inactive,inactive,,
C[C@@H](O)[C@H]1C(=O)N2C(C(=O)O)=C(S[C@@H]3CN[C@H](C(=O)N(C)C)C3)[C@H](C)[C@H]12,inactive,inactive,,
CCCCC(CC)COC(=O)CCCCCCCCC(=O)OCC(CC)CCCC (stereo not drawn),inactive,inactive,,
CCCCOc1ccc(N)cc1,inactive,inactive,,
C=CCCCCCCCCCC,inactive,inactive,,
O=c1cc(CO)occ1O,inactive,inactive,,
CCN(CC)CCOC(=O)C1(c2ccccc2)CCCC1,inactive,inactive,,
CC(C)(C)CC(C)(C)c1ccc(OCCOCC[N+](C)(C)Cc2ccccc2)cc1,27.3 µM (active) and 29.8 µM (active),54.4 µM (active) and 29.8 µM (active),,
CNC(=O)Oc1ccc2c(c1)[C@]1(C)CCN(C)[C@@H]1N2C,inactive,inactive,,
Nc1ccc(-c2ccc(F)cc2)cc1,inactive,inactive,,
CC[N+](CC)(CC(=O)Nc1c(C)cccc1C)Cc1ccccc1 (tested in a mixture with another compound),inactive,inactive,,
C=C1CC[C@H]2O[C@]2(C)CC[C@@H]2[C@@H]1CC2(C)C,inactive,inactive,,
CCCCCC1CCC(=O)O1 (stereo not drawn),inactive,inactive,,
CC(=O)OCC(COC(C)=O)OC(C)=O,inactive,inactive,,
CCC(C)C1N=C(C)C(C)S1 (stereo not drawn),inactive,inactive,,
Cc1cccc2c1cc1ccc3cccc4ccc2c1c34,inactive,inactive,,

Compound,Potency [1],Potency [2],"viability change, negative = cytotoxic [1]","activity change, negative = cytotoxicity [2]"
Cc1ccc(Cl)c(N)c1Cl,inactive,inactive,,
c1ccc(C(O[C@H]2CCCN(CCc3ccc4c(c3)OCO4)C2)c2ccccc2)cc1,inactive,inactive,,
CC(O)CN(CCN(CC(C)O)CC(C)O)CC(C)O (stereo not drawn),inactive,inactive,,
O=C(O)/C=C/c1cnc[nH]1,inactive,inactive,,
CC(=O)OCC(=O)[C@@]1(O)CC[C@H]2[C@@H]3CCC4=CC(=O)C=C[C@]4(C)[C@@]3(F)[C@@H](O)C[C@@]21C,inactive,inactive,,
CC(=O)O[C@H]1C[C@@H]2CC[C@@]1(C)C2(C)C,inactive,inactive,,
CC(CC=O)CC(C)(C)C (stereo not drawn),inactive,inactive,,
O=C=Nc1ccc(Cl)c(Cl)c1,inactive,inactive,,
Cc1cccc(N(C)C)c1,inactive,inactive,,
O=C(CC(=O)C(F)(F)F)c1ccccc1,inactive,inactive,,
O=C(O)/C=C(\CC(=O)O)C(=O)O,inactive,inactive,,
CCn1c(=O)c2c(nc(/C=C/c3ccc(OC)c(OC)c3)n2C)n(CC)c1=O,inactive,inactive,,
CCN(CCO)c1cccc(C)c1,inactive,inactive,,
Cc1ccc(C(C)C)cc2c(C)ccc1-2,inactive,inactive,,
C=Cc1ccccc1,inactive,inactive,,
OC1CCC(C2CCCCC2)CC1 (stereo not drawn),inactive,inactive,,
Brc1ccc(Br)c(Br)c1,inactive,inactive,,
CC1=CC(=O)[C@H]2C[C@@H]1C2(C)C,inactive,inactive,,
COC(=O)c1ccc(C)cc1C1=NC(C)(C(C)C)C(=O)N1 (stereo not drawn),inactive,inactive,,
CCCCCCCCCCCCC(=O)O,inactive,inactive,,
OC(CCN1CCCCC1)(c1ccccc1)c1ccccc1,inactive,inactive,,
CN(C)C=O,inactive,inactive,,
COc1cc(C)ccc1C(C)C,inactive,inactive,,
CCOC(=O)O[C@]1(C(=O)OCCl)CC[C@H]2[C@@H]3CCC4=CC(=O)C=C[C@]4(C)[C@H]3[C@@H](O)C[C@@]21C,inactive,inactive,,
CC[C@H]1OC(=O)[C@H](C)[C@@H](O[C@H]2C[C@@](C)(OC)[C@@H](O)[C@H](C)O2)[C@H](C)[C@@H](O[C@@H]2O[C@H](C)C[C@H](N(C)C)[C@H]2O)[C@](C)(O)C[C@@H](C)CN(C)[C@H](C)[C@@H](O)[C@]1(C)O,inactive,inactive,,

Compound,Potency [1],Potency [2],"viability change, negative = cytotoxic [1]","activity change, negative = cytotoxicity [2]"
CC(=O)c1ccc(Cl)c(Cl)c1Cl,inactive,inactive,,
CO[C@@]1(NC(=O)C(C(=O)O)c2ccc(O)cc2)C(=O)N2C(C(=O)O)=C(CSc3nnnn3C)CO[C@@H]21 (stereo partly drawn),inactive,inactive,,
OC(CCl)CCl,inactive,inactive,,
CCCCCCOc1ccccc1C(N)=O,inactive,inactive,,
CCCCCOC(=O)Nc1nc(=O)n([C@@H]2O[C@H](C)[C@@H](O)[C@H]2O)cc1F,inactive,inactive,,
CCCCN,inactive,inactive,,
CCCC(=O)CC,inactive,inactive,,
C=CCCCCCCCCC(=O)OCCCC,inactive,inactive,,
C/C(=C(/OCCOc1ccc(Cl)cc1)c1ccc(Cl)cc1Cl)n1ccnc1,inactive,inactive,,
CCCCCCCCCCCSCC(=O)O,inactive,inactive,,
C1CN(SSN2CCOCC2)CCO1,inactive,inactive,,
ClCCOCCOCCCl,inactive,inactive,,
Cc1occc(=O)c1OC(=O)C(C)C,inactive,inactive,,
Cc1c(N(C)CS(=O)(=O)O)c(=O)n(-c2ccccc2)n1C,inactive,inactive,,
CC(C)(C)CC(C)(C)c1ccc(Nc2ccc(C(C)(C)CC(C)(C)C)cc2)cc1,,,-5.06% [at 8.39 µM],6.62% [at 8.39 µM]
CN1CC(=O)N/C1=N/C(=O)Nc1cccc(Cl)c1,inactive,inactive,,
CC1=CC[C@@H](C(C)(C)O)CC1,inactive,inactive,,
Cc1ccc(-c2ccccc2)cc1,inactive,inactive,,
O=[N+]([O-])c1ccc2nc[nH]c2c1,inactive,inactive,,
CC(O)C(=O)O (stereo not drawn),inactive,inactive,,
C(=C\c1ccccc1)/c1ccccc1,inactive,inactive,,
C[C@@H]1C[C@H]2[C@@H]3CCC4=CC(=O)C=C[C@]4(C)[C@@]3(F)[C@@H](O)C[C@]2(C)[C@@]1(O)C(=O)COP(=O)(O)O,inactive,inactive,,
CCCCCCCCCCCC(=O)Cl,inactive,inactive,,
CCCCCCCCCCCC(=O)OC,inactive,inactive,,
FC(F)(F)C(F)(F)C(F)(F)C(F)(F)C(F)(F)C(F)(F)C(F)(F)C(F)(F)Br,inactive,inactive,,

Compound,Potency [1],Potency [2],"viability change, negative = cytotoxic [1]","activity change, negative = cytotoxicity [2]"
COc1ccc([C@@H]2CC(=O)c3c(O)cc(O[C@@H]4O[C@H](CO[C@@H]5O[C@@H](C)[C@H](O)[C@@H](O)[C@H]5O)[C@@H](O)[C@H](O)[C@H]4O)cc3O2)cc1OC,inactive,inactive,,
CCCCCCOCCO,inactive,inactive,,
COCCOc1cc2cc(C(=O)NC3CCN(C(C)C)CC3)n(CC(=O)Nc3ccc(Cl)cn3)c2cn1,inactive,inactive,,
S=C([S-])NCCNC(=S)[S-].[Mn+2],inactive,inactive,,
C/C(CC(C)C)=N\O,inactive,inactive,,
CN(C)CCCNCCCN(C)C,inactive,inactive,,
CC(C)(C)NCC(O)c1ccc(O)c(CO)c1 (stereo not drawn),inactive,inactive,,
Nc1cc(C(=O)O)c(O)c(S(=O)(=O)O)c1,inactive,inactive,,
Cc1cn([C@H]2C[C@H](F)[C@@H](CO)O2)c(=O)[nH]c1=O,inactive,inactive,,
O=C(O)CN(CCCN(CC(=O)O)CC(=O)O)CC(=O)O,,,0.188% [at 18.9 µM],-8.11% [at 18.9 µM]
O=c1[nH][nH]c(=O)c2cc([N+](=O)[O-])ccc12,inactive,inactive,,
OCCOc1ccc(OCCO)cc1,inactive,inactive,,
COC(=O)c1cc(Cl)ccc1NS(=O)(=O)C(F)(F)F,inactive,inactive,,
c1cc(OCC2CO2)cc(OCC2CO2)c1 (stereo not drawn),inactive,inactive,,
O=C(O)c1cc(Cl)cc([N+](=O)[O-])c1Cl,inactive,inactive,,
ICCc1ccccc1,inactive,inactive,,
CCCCCCCCCCCCCCCCC(=O)O,inactive,inactive,,
C=CCSSCCC,inactive,inactive,,
COC(=O)c1ccccc1C,inactive,inactive,,
COC(=O)Nc1nc2ccc(C(=O)C3CC3)cc2[nH]1,inactive,inactive,,
CC(C)(C)CC(=O)OCC(=O)[C@@]1(O)CC[C@H]2[C@@H]3CCC4=CC(=O)C=C[C@]4(C)[C@H]3[C@@H](O)C[C@@]21C,inactive,inactive,,
CCCCCCCCCCCCOC(C)=O,inactive,inactive,,
CCCCCCCCCCN,inactive,inactive,,
C=Cc1ccncc1,inactive,inactive,,
